Compounds without any hit were thinned out: in the full panel of roughly 83,000, 20% have a hit.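 Single-dose data. Exposure time 48 hours. Values below 10 considered active.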 Activity calls are given as the source filed them.

One assay deals with K-562 leukemia. Nature of the assay: NCI-60 one-dose screen, 48 h (100 = growth as untreated, 0 = no growth, -100 = all killed). As to conditions: 10 µM.
`COc1cc(Cl)cc(-c2nn(-c3cccc(NC(=O)Nc4ccc(Cl)c(Cl)c4)c3)cc2-c2ccncc2)c1`: the growth was 10% (inactive).
With `CC1=C(N2CCOCC2)C(N2CCOCC2)=C(C)C(=O)C1=O`, the growth was 93% (inactive).
Still for that read-out and setting: for `COc1cc(-c2nc(Nc3nc4ccccc4s3)[nH]c(=O)c2C#N)cc(OC)c1O` the value was 100% (inactive); for `COc1ccc(CN2CCC(N3CCCC3=O)c3cc(Cl)ccc32)cc1` (configuration not stated), 106% (inactive).
Same read-out and setting: for `CC(=O)O[C@]1(C)CC[C@H]2[C@H](CNCCc3ccc(Cl)cc3)C(=O)O[C@@H]2C2=C(C)C(=O)C[C@H]21` the value was 79.4% (inactive); for `COc1ccc(-c2nn(-c3cccc(NC(=O)Nc4cc(C(F)(F)F)cc(C(F)(F)F)c4)c3)cc2-c2ccncc2)cc1Cl`, 7.03% (active); for `CN(CCc1ccccn1)c1ccccc1`, 95.2% (inactive).
`COc1ccc(N=C2C(=Nc3ccc(OC)cc3)N(c3ccc(N(C)C)cc3)C(=S)N2c2ccc(OC)cc2)cc1`: the growth is 61.9% (inactive).
On the same count and under the same terms, the result for `COc1cc2nc(Nc3cccc(NC(C)=O)c3)nc(N)c2cc1OC` reads 103% (inactive); that for `C#Cc1ccc(-n2c(/C=C/c3ccc(Cl)c(F)c3)nc3ncccc3c2=O)cc1`, -8.5% (active); that for `COc1cccc(Cn2c(-c3nonc3N)nc3ccccc32)c1`, 9.47% (active).
On the same count and under the same terms, the result for `c1ccc([I+]c2ccccc2)cc1` reads 42.2% (inactive).
The same measure, in the same setting: the result for `O=C(c1cccs1)c1ccccc1Cc1ccccc1` reads 98.2% (inactive); that for `COc1ccc(-c2ccc(-c3ccc(C(=N)N)cn3)o2)cc1`, 24.7% (inactive); that for `Nc1c(C(=O)Nc2cccc3ccccc23)sc2nc3c(cc12)C(=O)CCC3`, 10.3% (inactive).
For the compound `COc1ccc(Nc2ccnc(NCCNc3ccnc4cc(Cl)ccc34)n2)cc1`, the growth was 3.54% (active).
Still for that read-out and setting: the result for `O=C(Nc1ccc(Cl)c([N+](=O)[O-])c1)Nc1nc2ccccc2s1` reads 74.9% (inactive); that for `COc1cc(C(=O)/C=C/c2cc(-c3cc(OC)c(OC)c(OC)c3)n[nH]2)cc(OC)c1OC`, 4.46% (active); that for `CC(=O)N1C/C(=C/c2ccc(Cl)cc2)C(=O)/C(=C/c2ccc(Cl)cc2)C1`, 2.09% (active).
Same read-out and setting: for `COc1cc(/C=N/NC(=O)c2ccccc2Nc2cccc(C(F)(F)F)c2)cc(OC)c1OC` the value was 12.3% (inactive); for `O=C1N=NC2=C1c1c3ccccc3c(O)n1CC2`, 93% (inactive).
As to `CS(=O)(=O)Nc1cccc(-c2cc(-c3ccccc3Cl)c(C#N)c(N)n2)c1`, the growth is 14.1% (inactive).
Same read-out and setting: the result for `N#Cc1ncc(-c2ccc(C(F)(F)F)cc2)c(NCc2cc(C(F)(F)F)cc(C(F)(F)F)c2)n1` reads 16.1% (inactive).

The next assay concerns MALME-3M melanoma. The assay is described as above. As to conditions: 10 µM.
In the case of `CCCCCCCNc1nc(C=O)ncc1-c1ccc(C(F)(F)F)cc1`, the growth is 86.8% (inactive).
`C#Cc1ccc(-n2c(/C=C/c3ccc4ccccc4n3)nc3ncccc3c2=O)cc1`: the growth is -62.9% (active).
As for `O=C1c2ccc3c4c(ccc(c24)C(=O)N1CCNCc1ccccc1)C(=O)N(CCNCc1ccccc1)C3=O`, the growth was -68.4% (active).
`CCN(CC)Cc1cc(Nc2ccnc3cc(Cl)ccc23)ccc1OC`: the growth is 110% (inactive).
Still for that read-out and setting: the result for `Nc1ccc2c(c1)C1(CCC2)NC(=O)NC1=O` (configuration not stated) reads 101% (inactive).
Still for that read-out and setting: for `O=C(Nc1cccc(Cl)c1)Nc1nccs1` the value was 93.5% (inactive); for `N=C(N)c1ccc(-c2ccc(-c3cccs3)s2)s1`, -73.9% (active).
The same measure, in the same setting: for `O=C1NC(=O)N(Cc2ccccc2)CC1Br` (configuration not stated) the value was 77.8% (inactive).
Regarding `COc1cc(C(=O)N2CCN(c3ccccc3OC)CC2)c(N)cc1OCCCN1CCN(c2ccccc2OC)CC1`, the growth is 83.4% (inactive).
Take `CN(C)CCN=c1nc2c(c(N)n1-c1ccccc1)c(=S)n(-c1ccccc1)c(=S)n2-c1ccccc1`: the growth is -89.5% (active).
Same read-out and setting: the result for `CCOC(=O)c1ccc(NC(=O)Nc2ncc(Cl)cc2Cl)cc1` reads 111% (inactive); that for `CN(C)N=Nc1nn(C(=O)Nc2ccc(Cc3ccccc3)cc2)c2ccccc12`, 53.8% (inactive); that for `CC(=O)N(C)c1ccc(Nc2ccc(Nc3ccc(N(C)C(C)=O)cc3)c3c2C(=O)c2ccccc2C3=O)cc1`, 113% (inactive).
Turning to `CCOC(=O)C1(CC(C)C)CCOC1=O` (configuration not stated), the growth is 101% (inactive).
On the same count and under the same terms, for `COc1ccc2c(c1)nc(N)c1c3cccnc3cn21` the value was 66.3% (inactive); for `CSCCCNC(=O)c1ccc2c(c1)/C(=C/c1[nH]c(C)cc1C)C(=O)N2`, -9.58% (active).
Still for that read-out and setting: the result for `COc1cc(Cl)cc(-c2nn(-c3cccc(NC(=O)Nc4ccc(Cl)c(Cl)c4)c3)cc2-c2ccncc2)c1` reads -19.8% (active); that for `CC1=C(N2CCOCC2)C(N2CCOCC2)=C(C)C(=O)C1=O`, 101% (inactive).
On the same count and under the same terms, the result for `COc1cc(-c2nc(Nc3nc4ccccc4s3)[nH]c(=O)c2C#N)cc(OC)c1O` reads 118% (inactive); that for `COc1ccc(CN2CCC(N3CCCC3=O)c3cc(Cl)ccc32)cc1` (configuration not stated), 88.6% (inactive).
For the compound `CC(=O)O[C@]1(C)CC[C@H]2[C@H](CNCCc3ccc(Cl)cc3)C(=O)O[C@@H]2C2=C(C)C(=O)C[C@H]21`, the growth is 84.2% (inactive).
With `COc1ccc(-c2nn(-c3cccc(NC(=O)Nc4cc(C(F)(F)F)cc(C(F)(F)F)c4)c3)cc2-c2ccncc2)cc1Cl`, the growth is -19.9% (active).
Still for that read-out and setting: the result for `CN(CCc1ccccn1)c1ccccc1` reads 168% (inactive).
The same measure, in the same setting: for `COc1ccc(N=C2C(=Nc3ccc(OC)cc3)N(c3ccc(N(C)C)cc3)C(=S)N2c2ccc(OC)cc2)cc1` the value was 72.9% (inactive).
As to `COc1cc2nc(Nc3cccc(NC(C)=O)c3)nc(N)c2cc1OC`, the growth is 101% (inactive).
Same read-out and setting: the result for `C#Cc1ccc(-n2c(/C=C/c3ccc(Cl)c(F)c3)nc3ncccc3c2=O)cc1` reads -60.4% (active); that for `COc1cccc(Cn2c(-c3nonc3N)nc3ccccc32)c1`, 68.3% (inactive); that for `c1ccc([I+]c2ccccc2)cc1`, 50.5% (inactive).
Same read-out and setting: for `O=C(c1cccs1)c1ccccc1Cc1ccccc1` the value was 110% (inactive); for `COc1ccc(-c2ccc(-c3ccc(C(=N)N)cn3)o2)cc1`, 39.4% (inactive).
On the same count and under the same terms, the result for `Nc1c(C(=O)Nc2cccc3ccccc23)sc2nc3c(cc12)C(=O)CCC3` reads 59.9% (inactive); that for `COc1ccc(Nc2ccnc(NCCNc3ccnc4cc(Cl)ccc34)n2)cc1`, -1.18% (active).
`O=C(Nc1ccc(Cl)c([N+](=O)[O-])c1)Nc1nc2ccccc2s1`: the growth is 67.6% (inactive).
Same read-out and setting: for `COc1cc(C(=O)/C=C/c2cc(-c3cc(OC)c(OC)c(OC)c3)n[nH]2)cc(OC)c1OC` the value was -56% (active); for `CC(=O)N1C/C(=C/c2ccc(Cl)cc2)C(=O)/C(=C/c2ccc(Cl)cc2)C1`, -56.4% (active).
Still for that read-out and setting: for `COc1cc(/C=N/NC(=O)c2ccccc2Nc2cccc(C(F)(F)F)c2)cc(OC)c1OC` the value was 11.5% (inactive); for `O=C1N=NC2=C1c1c3ccccc3c(O)n1CC2`, 109% (inactive).
On the same count and under the same terms, for `CS(=O)(=O)Nc1cccc(-c2cc(-c3ccccc3Cl)c(C#N)c(N)n2)c1` the value was 24.8% (inactive).
Consider `N#Cc1ncc(-c2ccc(C(F)(F)F)cc2)c(NCc2cc(C(F)(F)F)cc(C(F)(F)F)c2)n1`, for which the growth is 10.1% (inactive).
